In PubChem BioAssay AID1159580 (chemical genetic matrix, 2015):
“And” between values parts separate entries of the source, which are not always exact repeats. Equal entries are not always repeated. Out of some 5,500 compounds screened, about 2,000 (36%) were called active. About 18% were inconclusive and are not listed. Cut-off read from the data, not from the text of the source: active = normalized growth mostly below about 0.91 (no sharp cut-off); inconclusive = no clear call, values can overlap the other calls; inactive = mostly above about 0.92. The list shows a part of the results.

Experiment: chemical genetic growth profiling, strain panel (AID 1159580);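 note: tested at 20 µM; growth read once vehicle control cultures reached saturation at 30 °C; 1 = growth at the plate median or of vehicle wells; lower values mean less growth of the strain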
Conditions: S. cerevisiae deletion strains, growth OD

Measured: normalized growth

O[N+]1=CC=CCC1=S.On1ccccc1=S.[Zn]
active: locus YAL013W, strain DEP1, active compounds read low 0.0588 | locus YAL021C, strain ccr4, active compounds read low 0.0689 | locus YAL026C, strain drs2, active compounds read low 0.0618 | locus YAL030W, strain snc1, active compounds read low 0.0584 | locus YBL061C, strain skt5, active compounds read low 0.0681 | locus YBR009C, strain hhf1, active compounds read low 0.0728 | locus YBR021W, strain FUR4, active compounds read low 0.0965 | locus YBR023C, strain chs3, active compounds read low 0.0675 | locus YBR171W, strain sec66, active compounds read low 0.0802 | locus YBR229C, strain ROT2, active compounds read low 0.052 | locus YBR231C, strain swc5, active compounds read low 0.0683 | locus YBR279W, strain paf1, active compounds read low 0.0672 | locus YCL011C, strain gbp2, active compounds read low 0.0581 | locus YCL016C, strain dcc1, active compounds read low 0.0685 | locus YCL029C, strain bik1, active compounds read low 0.0621 | locus YCL061C, strain MRC1, active compounds read low 0.0686 | locus YCL069W, strain vba3, active compounds read low 0.0611 | locus YCR088W, strain abp1, active compounds read low 0.0601 | locus YDL005C, strain med2, active compounds read low 0.081 | locus YDL035C, strain GPR1, active compounds read low 0.0513 | locus YDL040C, strain nat1, active compounds read low 0.061 | locus YDL074C, strain BRE1, active compounds read low 0.0852 | locus YDL101C, strain DUN1, active compounds read low 0.0624 | locus YDL185W, strain tfp1, active compounds read low 0.0604 | locus YDL192W, strain arf1, active compounds read low 0.0611 | locus YDR001C, strain nth1, active compounds read low 0.0598 | locus YDR069C, strain doa4, active compounds read low 0.0662 | locus YDR101C, strain arx1, active compounds read low 0.0573 | locus YDR137W, strain rgp1, active compounds read low 0.0942 | locus YDR150W, strain NUM1, active compounds read low 0.0564 | locus YDR159W, strain sac3, active compounds read low 0.104 | locus YDR162C, strain NBP2, active compounds read low 0.0519 | locus YDR195W, strain ref2 0.122 | locus YDR297W, strain sur2, active compounds read low 0.0587 | locus YDR318W, strain mcm21, active compounds read low 0.0644 | locus YDR334W, strain swr1, active compounds read low 0.0636 | locus YDR335W, strain msn5, active compounds read low 0.0604 | locus YDR388W, active compounds read low 0.0563 | locus YDR392W, strain spt3, active compounds read low 0.102 | locus YDR502C, strain sam2, active compounds read low 0.0617 | locus YEL003W, strain gim4, active compounds read low 0.0591 | locus YEL037C, strain rad23, active compounds read low 0.0593 | locus YEL061C, strain CIN8 (second series), active compounds read low 0.0642 | locus YEL061C, strain CIN8, active compounds read low 0.0538 | locus YER015W, strain faa2, active compounds read low 0.0649 | locus YER016W, strain bim1, active compounds read low 0.0653 | locus YER110C, active compounds read low 0.0752 | locus YER111C, strain swi4, active compounds read low 0.0747 | locus YER155C, strain BEM2 (second series), active compounds read low 0.0952 | locus YER155C, strain BEM2, active compounds read low 0.0682 | locus YER167W, strain BCK2, active compounds read low 0.0543 | locus YFR010W, strain ubp6, active compounds read low 0.0685 | locus YGL078C, strain dbp3, active compounds read low 0.0615 | locus YGL086W, strain mad1, active compounds read low 0.0569 | locus YGL167C, strain pmr1, active compounds read low 0.0764 | locus YGL173C, strain kem1, active compounds read low 0.0718 | locus YGL227W, strain vid30, active compounds read low 0.0622 | locus YGL240W, strain doc1, active compounds read low 0.0817 | locus YGL248W, strain PDE1, active compounds read low 0.0522 | locus YGL253W, strain hxk2, active compounds read low 0.0558 | locus YGR078C, strain PAC10, active compounds read low 0.0545 | locus YGR135W, strain pre9, active compounds read low 0.0622 | locus YGR252W, strain gcn5, active compounds read low 0.164 | locus YHR013C, strain ard1, active compounds read low 0.117 | locus YHR027C, strain rpn1, active compounds read low 0.0678 | locus YHR030C, strain SLT2, active compounds read low 0.0537 and 0.0956 | locus YHR079C, strain IRE1 (second series), active compounds read low 0.0577 | locus YHR079C, strain IRE1, active compounds read low 0.111 | locus YHR094C, strain hxt1, active compounds read low 0.0579 | locus YHR129C, strain ARP1, active compounds read low 0.0604 | locus YHR142W, strain chs7, active compounds read low 0.0777 | locus YHR200W, strain rpn10, active compounds read low 0.0589 | locus YIL066C, strain RNR3, active compounds read low 0.0511 | locus YIL073C, strain SPO22, active compounds read low 0.113 | locus YIL125W, strain kgd1, active compounds read low 0.0608 | locus YIR030C, strain dcg1, active compounds read low 0.0598 | locus YJL092W, strain hpr5, active compounds read low 0.0603 | locus YJL095W, strain BCK1 (second series), active compounds read low 0.0629 | locus YJL095W, strain BCK1, active compounds read low 0.0641 and 0.0953 | locus YJL115W, strain asf1, active compounds read low 0.0768 | locus YJL129C, strain trk1, active compounds read low 0.0933 | locus YJL134W, strain LCB3, active compounds read low 0.0509 | locus YJL154C, strain vps35, active compounds read low 0.064 | locus YJL164C, strain tpk1, active compounds read low 0.0692 | locus YJL166W, strain qcr8, active compounds read low 0.0996 | locus YJL168C, strain set2, active compounds read low 0.0599 | locus YJL187C, strain SWE1 (second series), active compounds read low 0.0508 | locus YJL187C, strain SWE1, active compounds read low 0.0629
